Test results: PubChem BioAssay AID1159580 (chemical genetic matrix, 2015)
“And” between values parts separate entries of the source, which are not always exact repeats. Identical values can stand only once. About 2,000 (36%) of roughly 5,500 compounds were called active. Inconclusive results (about 18%) are left out. Rule as the data show it: active = normalized growth mostly below about 0.91 (no sharp cut-off); inconclusive = no clear call, values can overlap the other calls; inactive = mostly above about 0.92. The list shows a part of the results.

Assay: chemical genetic growth profiling, strain panel (AID 1159580);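 also: tested at 20 µM; growth read once vehicle control cultures reached saturation at 30 °C; 1 = growth at the plate median or of vehicle wells; lower values mean less growth of the strain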
Details: S. cerevisiae deletion strains, growth OD

Measured: normalized growth

O=C(O)CCCc1ccc(N(CCCl)CCCl)cc1
inactive: locus YAL021C, strain ccr4, hits give low values 0.929 | locus YAL026C, strain drs2, hits give low values 0.965 | locus YAL030W, strain snc1, hits give low values 0.971 | locus YAL040C, strain CLN3, hits give low values 1.1 | locus YBL061C, strain skt5, hits give low values 0.985 | locus YBR009C, strain hhf1, hits give low values 1 | locus YBR021W, strain FUR4, hits give low values 1.01 | locus YBR023C, strain chs3, hits give low values 0.957 | locus YBR171W, strain sec66, hits give low values 0.983 | locus YBR229C, strain ROT2, hits give low values 0.95 | locus YBR231C, strain swc5, hits give low values 0.997 | locus YBR279W, strain paf1, hits give low values 0.955 | locus YCL011C, strain gbp2, hits give low values 0.959 | locus YCL016C, strain dcc1, hits give low values 0.931 | locus YCL029C, strain bik1, hits give low values 0.989 | locus YCL061C, strain MRC1, hits give low values 0.986 | locus YCL069W, strain vba3, hits give low values 0.977 | locus YCR088W, strain abp1, hits give low values 0.984 | locus YDL005C, strain med2, hits give low values 0.997 | locus YDL035C, strain GPR1, hits give low values 0.974 | locus YDL040C, strain nat1, hits give low values 0.979 | locus YDL074C, strain BRE1, hits give low values 1 | locus YDL101C, strain DUN1, hits give low values 0.986 | locus YDL185W, strain tfp1, hits give low values 0.973 | locus YDL192W, strain arf1, hits give low values 0.984 | locus YDR001C, strain nth1, hits give low values 0.973 | locus YDR069C, strain doa4, hits give low values 0.955 | locus YDR101C, strain arx1, hits give low values 0.991 | locus YDR137W, strain rgp1, hits give low values 0.943 | locus YDR150W, strain NUM1, hits give low values 0.989 | locus YDR159W, strain sac3, hits give low values 1.01 | locus YDR162C, strain NBP2, hits give low values 0.947 | locus YDR195W, strain ref2 0.959 | locus YDR297W, strain sur2, hits give low values 0.986 | locus YDR318W, strain mcm21, hits give low values 0.999 | locus YDR334W, strain swr1, hits give low values 0.969 | locus YDR335W, strain msn5, hits give low values 0.967 | locus YDR363W, strain ESC2, hits give low values 1 | locus YDR388W, hits give low values 0.985 | locus YDR392W, strain spt3, hits give low values 0.881 | locus YDR502C, strain sam2, hits give low values 1 | locus YEL003W, strain gim4, hits give low values 0.988 | locus YEL037C, strain rad23, hits give low values 0.97 | locus YEL061C, strain CIN8 (second series), hits give low values 0.966 | locus YEL061C, strain CIN8, hits give low values 0.991 | locus YER002W, strain NOP16, hits give low values 1.02 | locus YER015W, strain faa2, hits give low values 0.973 | locus YER016W, strain bim1, hits give low values 0.986 | locus YER110C, hits give low values 0.983 | locus YER111C, strain swi4, hits give low values 0.978 | locus YER155C, strain BEM2 (second series), hits give low values 1.01 | locus YER155C, strain BEM2, hits give low values 0.991 | locus YER167W, strain BCK2, hits give low values 0.99 | locus YFR010W, strain ubp6, hits give low values 1 | locus YGL078C, strain dbp3, hits give low values 0.952 | locus YGL086W, strain mad1, hits give low values 0.932 | locus YGL167C, strain pmr1, hits give low values 0.978 | locus YGL173C, strain kem1, hits give low values 0.999 | locus YGL227W, strain vid30, hits give low values 0.955 | locus YGL240W, strain doc1, hits give low values 0.97 | locus YGL248W, strain PDE1, hits give low values 1 | locus YGL253W, strain hxk2, hits give low values 0.925 | locus YGR135W, strain pre9, hits give low values 1.04 | locus YGR252W, strain gcn5, hits give low values 1.07 | locus YHR013C, strain ard1, hits give low values 0.956 | locus YHR027C, strain rpn1, hits give low values 0.977 | locus YHR030C, strain SLT2, hits give low values 0.982 and 0.856 | locus YHR079C, strain IRE1 (second series), hits give low values 0.996 | locus YHR079C, strain IRE1, hits give low values 0.876 | locus YHR094C, strain hxt1, hits give low values 0.983 | locus YHR129C, strain ARP1, hits give low values 0.988 | locus YHR142W, strain chs7, hits give low values 0.949 | locus YHR200W, strain rpn10, hits give low values 0.981 | locus YIL066C, strain RNR3, hits give low values 0.967 | locus YIL073C, strain SPO22, hits give low values 1.02 | locus YIL125W, strain kgd1, hits give low values 0.95 | locus YIR030C, strain dcg1, hits give low values 0.983 | locus YJL092W, strain hpr5, hits give low values 0.967 | locus YJL095W, strain BCK1 (second series), hits give low values 0.974 | locus YJL095W, strain BCK1, hits give low values 1.06 and 0.888 | locus YJL115W, strain asf1, hits give low values 0.952 | locus YJL129C, strain trk1, hits give low values 0.927 | locus YJL134W, strain LCB3, hits give low values 0.983 | locus YJL154C, strain vps35, hits give low values 0.972 | locus YJL164C, strain tpk1, hits give low values 0.988 | locus YJL166W, strain qcr8, hits give low values 1 | locus YJL168C, strain set2, hits give low values 0.984 | locus YJL187C, strain SWE1 (second series), hits give low values 1 | locus YJR043C, strain POL32, hits give low values 0.963 | locus YJR066W, strain TOR1, hits give low values 0.967 | locus YJR075W, strain HOC1, hits give low values 1.02 and 0.993
